Screening data from PubChem BioAssay.
Rows were chosen to be rich in hits. Some 1.3% of all compounds tested hit in one or more screens of this group.
gsp antagonist – qHTS for Antagonists of gsp, the Etiologic Mutation Responsible for Fibrous Dysplasia/McCune-Albright Syndrome: qHTS. AID 624288, 2012. Potency, µM (series often up to 76.9 µM), for the others: at the top dose activity change, negative = inhibition, hits mostly inhibitors. gsp-mutant cells, cAMP HTRF, 30 min. 340,000 tested, 0.4% active; calls by dose curve; cell line not stated here;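 also: intracellular cAMP measured with PDE inhibitor Ro 20-1724 present during compound exposure; potency is read from the fitted curve at half-maximal effect; % is scaled to controls: 0 for no effect and ±100 for the full control effect; nearly all actives have a fitted effect of over 65% in size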
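HTRF cAMP read-out (cAMP-d2 plus anti-cAMP antibody-K in lysis buffer, 30 min RT). Before lysis, cells are exposed to compounds with […] for 30 min at 37C in DPBS containing Ca/Mg, BSA and Tween 20.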
RXFP1 agonist – qHTS Assay for Agonists of the Relaxin Receptor RXFP1 | Relaxin receptor 1 (Homo sapiens), Q9HBX9 | HEK293T-RXFP1 cAMP TR-FRET, 30 min; response scale: percent of porcine relaxin response, buffer zero | Potency, µM (doses to about 57.5 µM), inactives show top-dose activation, actives largely listed as activators | 370,000 tested, 0.3% active | AID 2676, 2010; active = well fitted activation curve with a large enough effect; inconclusive = small, poorly fitted or top-dose-only effect; also: potency is read from the fitted curve at half-maximal effect; % is scaled to controls: 0 for no effect and ±100 for the full control effect; nearly all actives have a fitted effect of over 60% in size
Target sequence (Q9HBX9 whole entry, looked up): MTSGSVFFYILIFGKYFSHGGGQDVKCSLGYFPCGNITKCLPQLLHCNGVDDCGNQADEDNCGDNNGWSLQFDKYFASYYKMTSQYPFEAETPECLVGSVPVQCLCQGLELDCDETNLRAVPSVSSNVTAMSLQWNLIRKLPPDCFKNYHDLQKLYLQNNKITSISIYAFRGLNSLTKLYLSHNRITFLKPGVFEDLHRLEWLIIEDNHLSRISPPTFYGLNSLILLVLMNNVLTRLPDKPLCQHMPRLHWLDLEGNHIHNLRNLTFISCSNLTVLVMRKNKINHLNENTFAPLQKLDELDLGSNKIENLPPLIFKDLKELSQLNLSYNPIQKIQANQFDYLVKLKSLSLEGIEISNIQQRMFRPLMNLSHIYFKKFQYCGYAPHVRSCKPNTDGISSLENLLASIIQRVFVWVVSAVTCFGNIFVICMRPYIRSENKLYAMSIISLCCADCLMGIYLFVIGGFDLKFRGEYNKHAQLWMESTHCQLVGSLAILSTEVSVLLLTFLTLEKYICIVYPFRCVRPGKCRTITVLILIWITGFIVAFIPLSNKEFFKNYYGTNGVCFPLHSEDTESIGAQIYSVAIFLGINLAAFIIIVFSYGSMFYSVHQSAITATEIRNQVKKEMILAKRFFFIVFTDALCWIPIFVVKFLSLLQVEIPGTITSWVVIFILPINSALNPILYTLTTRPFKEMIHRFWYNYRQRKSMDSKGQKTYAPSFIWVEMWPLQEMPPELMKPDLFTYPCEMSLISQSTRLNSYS
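cAMP rise read by TR-FRET after 30 min, 37C compound exposure (up to 58 uM) in RXFP1-transfected HEK293 cells with Ro 20174 present. EC50 from Hill-equation fits, with 29 nM porcine relaxin as 100% and buffer as basal.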
pAkt inh – HTS Assay for Inhibitors of Akt Phophorylation: Primary Screen; Neuro2A IGF-stimulated pAkt S473 HTRF, 20 min; stronger effect = lower value; activity change, % for hits at 50 µM; 360,000 tested, 0.32% active; in the data active = activity change below about -80%; inconclusive = mostly about -51% to -80%; also: % is scaled to controls: 0 for no effect and ±100 for the full control effect
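Neuro2A cells (4,500/well, DMEM with 0.5% FBS) were treated with compound at a single 50 µM final concentration, stimulated with 6 nM IGF for 20 min at 37 °C, and lysed. Phospho-Akt Ser473 was read by HTRF as 665/615 ratio ×10^4.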
gsp agonist – qHTS for Agonist of gsp, the Etiologic Mutation Responsible for Fibrous Dysplasia/McCune-Albright Syndrome: qHTS | AID 624287, 2012 | gsp mutant cells, cAMP HTRF, 30 min | 340,000 tested, 0.13% active | Potency, µM (titrated, usually from 76.9 µM), for inactives: top-dose activation (cAMP increase), most hits filed as activators; active = well fitted activation curve with a large enough effect; inconclusive = small, poorly fitted or top-dose-only effect, or another doubt; inactive = no such curve, though single readings can be large or run the other way; cell line not stated here;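 also: phosphodiesterase inhibitor Ro 20-1724 added with compounds to block cAMP breakdown; potency is read from the fitted curve at half-maximal effect; nearly all actives have a fitted effect of over 60% in size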
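Cells stably selected in G418 were plated at 2000/well, grown 16-24 hr, then given compounds in DMSO with the PDE inhibitor […] (300 uM solution added) for 30 min at 37C; cAMP was read by HTRF.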
RXFP1 antag – qHTS Assay for Antagonists of the Relaxin Receptor RXFP1; activity change, negative = inhibition, % at 57.5 µM; HEK293-RXFP1, relaxin-stimulated cAMP HTRF, 30 min; stronger effect = lower value; 350,000 tested, 0.59% active; AID 1259400, 2018; Relaxin receptor 1 (Homo sapiens), Q9HBX9;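 active = activity change of -60% or lower, but not beyond a set lower limit; inconclusive = change between -60% and -40%, or beyond the set limit; inactive = change above -40%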; also: % is scaled to controls: 0 for no effect and ±100 for the full control effect
The depositor's hits bear a star; i = inactive; ? = inconclusive; . = not tested or not shown; ! = not active in a repeat; [ ] = remark or other dose.

SMILES	gsp antagonist	RXFP1 agonist	pAkt inh	gsp agonist	RXFP1 antag
Fc1ccc(CSc2ncnc3sc4c(c23)CCCC4)cc1	-27.5%	4.2%	-114.0%*	16.2%	-4.8
CCOc1cccc(CNc2ccc(O)cc2)c1OCc1ccccc1Cl	-17.7%	-3.2%	i	-13.9%	-88.9*!
N#C/C(=C(/O)C(Cl)(Cl)Cl)c1nc2ccccc2[nH]1	28.2µM*	2.5%	i	-11.7%	-16.8
CSc1nc2ccccc2n1Cc1c(Cl)cccc1Cl	39.8µM*	1.9%	i	-5.8%	-18.4
COCCOC(=O)c1c(C)oc2c1cc(NS(=O)(=O)c1ccc(Cl)c(C)c1)c1ccccc12	.	3.1%	.	.	-17.8
CCOC(=O)N1CCN(C(=O)c2cc(COc3ccc4ncccc4c3)on2)CC1	?	-1.1%	i	-13.8%	1.1
COc1ccccc1CNC(=O)C(Cc1ccccc1)NS(=O)(=O)c1ccc2c(c1)CCN2C(C)=O (stereo not given)	.	-1.7%	.	.	3.2
Cc1ccc2c(c1)c1c3n2CCN(C(=O)c2cccc(C(F)(F)F)c2)C3CCC1 (stereo not given)	.	1.6%	.	.	?
CC(C)c1ccc(C2=NC(c3ccncc3)=Nc3ccc(F)cc3N2)cc1	.	6.3%	.	.	-6.0
CC(=O)c1ccc(-n2c(CCC(=O)O)ccc2-c2ccc(Br)cc2)cc1	0.891µM*	1.5%	i	?	2.7
COc1ccc(NC(=O)C(NC(=O)/C=C\c2ccc3c(c2)OCO3)c2ccccc2)cc1 (stereo not given)	.	-4.4%	.	.	2.1
COc1ccc(CNC(=O)CCc2nc3cccnc3n2Cc2ccccc2)cc1	.	-1.5%	.	.	-21.7
Cc1ccsc1/C=N/NC(=O)c1ccc(Cn2cc(Br)cn2)o1	-9.5%	-0.7%	i	-53.4%	-3.7
CCOC(=O)C(C)Sc1nc(-c2ccco2)cc(C(F)(F)F)c1C#N (stereo not given)	35.5µM*	1.0%	i	-19.5%	-18.9
O=C(O)c1ccccc1NS(=O)(=O)c1ccc(NN=Cc2cccc(Cl)c2)c([N+](=O)[O-])c1	-5.8%	.	i	-35.9%	-68.4*
COc1ccc(CNC(=O)c2cc3c(=O)n4cccc(C)c4nc3n(CC3CCCO3)c2=N)cc1 (stereo not given)	5.3%	?	i	2.24µM*	10.5
COc1ccccc1NC(=O)c1ccc(C)c(S(=O)(=O)N2CCCCC2)c1	-25.5%	2.7%	i	-18.3%[15.4 µM]	-6.6
COc1cc(C2C(C(=O)OC(C)C)=C(C)N=C3SCCC(=O)N32)ccc1OCc1ccccc1 (stereo not given)	.	0.7%	.	.	0.7
CCC1(CC)Cc2ccccc2-c2[nH]c(=S)[nH]c(=O)c21	11.5%	.	i	6.31µM*	46.9
Cc1ccc(-n2nc(CO)c(C(=O)NCc3cccnc3)n2)cc1C	.	1.2%	.	.	?
COc1cccc(CNC(=O)c2cc(-c3ccc(Cl)cc3)n[nH]2)c1	.	-0.7%	.	.	-16.1
Cc1nc2c(C(=O)NC(C)c3ccccc3)cnn2c(C)c1Cc1ccccc1 (stereo not given)	.	-1.8%	.	.	-85.4*
O=C(COc1ccccc1[N+](=O)[O-])OCC(=O)c1ccc(Br)s1	21.7%	.	i	10µM*	14.8
CCCCn1c(=N)n(CCOc2ccc(C)cc2)c2ccccc21	4.8%	2.4%	i	-1.2%	-75.2*
CCCCCOc1ccc(NC(=O)Cc2csc(C)n2)cc1	.	-0.8%	.	.	-11.5
SMILES	gsp antagonist	RXFP1 agonist	pAkt inh	gsp agonist	RXFP1 antag
COC(=O)CSc1nnc(-c2ccc(NS(=O)(=O)c3ccccc3)cc2)o1	-18.1%[15.4 µM]	2.7%	-110.8%*	9.4%	-7.7
Cn1cccc1-c1cc(C(=O)N/N=C/c2ccccc2Cl)[nH]n1	-26.1%	1.2%	i	-5.7%	-22.9
CCOC(=O)CSc1nnc(CNc2ccc(Cl)cc2)n1Cc1ccccc1	-1.1%	-3.0%	i	4.2%	-8.9
O=[N+]([O-])c1ccc(Cl)c(S(=O)(=O)/N=C(/c2ccccc2)N2CCOCC2)c1	3.0%	-1.2%	i	?	-60.8*
CCOC(=O)c1c(C)[nH]c(C(=O)COC(=O)CCC(=O)c2ccc3c(c2)OCCO3)c1C	28.2µM*	0.3%	i	4.8%	-1.9
CC(=O)N1c2ccc(S(=O)(=O)N3CCCCCC3)cc2CC1C(=O)NCc1ccccc1 (stereo not given)	.	0.1%	.	.	.
CN1CCN(S(=O)(=O)c2ccc(NC(=O)c3cccs3)cc2)CC1	-1.6%	1.9%	-102.2%*	-19.9%	0.3
C[C@H](CO)N1C[C@H](C)[C@H](CN(C)S(=O)(=O)c2ccc(F)cc2)Oc2ncc(Br)cc2C1=O	.	.	i	?	2.0
CCOC(=O)c1c(C)[nH]sc1=S	11.2%	25.1µM*	i	35.8%[15.4 µM]	8.9
COc1ccccc1N(CC(=O)NC1CCCCC1)C(=O)c1csnn1	4.6%	0.2%	i	-1.5%	20.4
CCOC(=O)c1nnn2c1nc(SCC(C)=O)c1ccccc12	18.2%	15.8µM*	i	26.0%[15.4 µM]	22.3
OC(CNCc1ccc(-c2ccccc2)cc1)c1ccccc1 (stereo not given)	14.0%	1.8%	i	3.0%[15.4 µM]	-60.7*
S=c1nc(-c2ccccc2)[nH]c2ccccc12	9.4%	?	i	15.8µM*	6.2
O=C(CO)[C@@H](O)[C@H](O)[C@@H](O)CO	.	.	.	.	-3.0
COc1ccc2cc(C(=O)NCc3ccc4c(c3)CCN4C(=O)c3ccc(C)cc3)[nH]c2c1	.	5.0%	.	.	0.3
N#C/C(=C(/O)c1ccc2c(c1)OCO2)c1nc2cc(C(F)(F)F)ccc2s1	35.5µM*	0.8%	i	-2.9%	-1.3
O=C(NNc1cc(N2CCOCC2)nc(N2CCOCC2)n1)c1ccc(Cl)c(Cl)c1	-4.1%	-0.4%	i	?	3.0
C=Cc1ccc(Cn2c(=O)cc(C)c3c(C)nn(C)c32)cc1	.	1.7%	.	.	-3.9
O=C(NCC(c1ccc(Cl)cc1)N1CCCCC1)c1ccccc1F (stereo not given)	.	6.5%	.	.	-10.8
COc1ccccc1NC(=O)C(C)OC(=O)c1cc2ccccc2[nH]1 (stereo not given)	35.5µM*	1.3%	i	-7.5%	-30.7
CCC(=O)Nc1cccc(-c2cn3ccsc3n2)c1	-5.6%	-0.5%	-104.7%*	0.9%	-5.2
CCN(CC)S(=O)(=O)c1cccc(NC(=O)COc2ncnc3sccc23)c1	2.4%	?	i	25.1µM*	1.5
